# Sampled rows, rich in hits. Any-hit rate of the full collection: about 6.8%.
# T cruzi growth-1 = T. cruzi proliferation inhibition; 5.9% of 77,000 active; T. cruzi beta-gal in NIH3T3, GalScreen luminescence, 90 h; inhibition, % at 8.34 µM; AID 624255;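 active = mean inhibition above about 93%, with at least 55% of replicates each passing it, limit read from the data, passing the limit was not always enough; inconclusive = only one of those two conditions holds; inactive = neither condition holds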
# C diff growth = inhibitors of Clostridium difficile growth | Clostridium difficile clinical isolate growth, OD600, 24 h; stronger effect = lower value | growth activity, negative = inhibition, % at 16 µg/mL (by protocol) | 0.25% of 86,000 active;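 active = mean growth activity at or below -80% and every replicate also at or below -80%; inconclusive = mean at or below -80% but some replicate above -80%; inactive = mean growth activity above -80%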;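 note: 0% = DMSO wells and -100% = levofloxacin 16 µg/mL wells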
# Pf Dd2 growth = P. falciparum Dd2 growth inhibition. SYBR Green, 72 h; stronger effect = lower value. activity change, % at 10 µM. 2.3% of 94,000 active; in the data active = activity change below about -80%; inconclusive = no clear call, values can overlap the other calls
# T cruzi growth-2 = blocks T. cruzi growth in NIH3T3 host cells; shares compounds with T cruzi growth-1; T. cruzi beta-gal in NIH3T3, GalScreen luminescence, 90 h; inhibition, % at 8.35 µM; 72% of 5,600 active; AID 651739;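 active = mean replicate inhibition above about 95% and at least 55% of replicates individually reaching it, limit read from the data; inconclusive = only one of the two criteria is met; inactive = neither criterion is met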
# T cruzi growth-3 = inhibitors of T. cruzi proliferation; shares compounds with T cruzi growth-1; T. cruzi beta-gal in NIH3T3, GalScreen luminescence, 90 h; inhibition, % at 2.09 µM; 21% of 5,600 active;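 active = mean inhibition above about 95%, with at least 55% of replicates also reaching it, limit read from the data; inconclusive = meets just one of the two conditions; inactive = meets neither condition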;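 note: plate controls were neutral control median for no effect and positive control median for full effect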
# NIH3T3 tox = cytotoxicity in mouse NIH/3T3 fibroblasts. shares compounds with T cruzi growth-1. 14% of 5,600 active. NIH/3T3 viability, CellTiter-Glo ATP luminescence, 90 h. cytotoxicity (signal decrease), % at 8.35 µM;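 active = mean signal decrease across replicates above about 35% based on untreated-well scatter, with enough replicates individually passing, limit read from the data; inconclusive = no rule stated though some were filed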;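 note: 0% = median of neutral control wells and 100% = median of positive control wells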
# NIH3T3 tox 2 = NIH/3T3 (mouse) viability loss; inhibition, % at 24.9 µM; 56% of 5,600 active; NIH/3T3 viability, CellTiter-Glo ATP luminescence, 90 h; shares compounds with T cruzi growth-1; AID 651744;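 active = mean loss of cell viability signal at or above a set limit, and enough replicates individually reaching it; inconclusive = meets only the mean limit or only the replicate share; inactive = meets neither condition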;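 note: 0% = median of neutral control wells and 100% = median of positive control wells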
# * hit, by the source's call; ? = inconclusive; nt = no result shown.
SMILES,T cruzi growth-1,C diff growth,Pf Dd2 growth,T cruzi growth-2,T cruzi growth-3,NIH3T3 tox,NIH3T3 tox 2
Cc1ccccc1-c1cnc2c(c1)C(=O)N([C@@H](C)CO)C[C@H](C)[C@H](CN(C)C(=O)CC1CC1)O2,nt,-6.2,14.8,nt,nt,nt,nt
O=C(C[C@H]1CC[C@H](NC(=O)c2ccncc2)[C@H](CO)O1)Nc1ccc(-c2ccccc2)cc1,nt,-4.0,16.1,nt,nt,nt,nt
CO[C@H]1CN(C)C(=O)c2cc(NC(=O)C3CC3)ccc2OC[C@@H](C)N(C(=O)C2CCCCC2)C[C@H]1C,-10.3,nt,-10.2,nt,nt,nt,nt
COc1ccccc1-c1ccc2c(c1)[C@@H]1[C@@H](CCN1C(=O)C1CCOCC1)[C@@H](CO)N2,88.9,-16.4,-7.2,nt,nt,nt,nt
O=C(Nc1ccc(F)cc1)N1CCCCN2[C@H](CO)[C@H](c3ccc(-c4ccccc4F)cc3)[C@@H]2C1,114.8*,-4.1,-1.3,108.3*,63.7,3.5,51.9*
C/C=C/c1ccc([C@@H]2[C@H]3CN(Cc4ccc(F)cc4)CC(=O)N3[C@H]2CO)cc1,nt,5.4,0.6,nt,nt,nt,nt
CCc1cnc(N2[C@H](CO)[C@@H](c3ccccc3)[C@@H]2C#N)s1,2.4,7.6,-2.2,nt,nt,nt,nt
C[C@@H]1CN([C@H](C)CO)C(=O)c2cccc(NC(=O)c3nc4ccccc4s3)c2O[C@@H]1CN(C)C(=O)Nc1ccc(C(F)(F)F)cc1,79.8,4.8,-65.2,nt,nt,nt,nt
CCNC(=O)c1cc2c(c(-c3cccc(-c4ccccc4F)c3)n1)[C@@H](CCO)N(C(=O)CC1CC1)C2,nt,65.9,-77.0,nt,nt,nt,nt
Cn1cnc(S(=O)(=O)N2CCCCN3[C@H](CO)[C@H](c4ccc(C#CC5CCCC5)cc4)[C@H]3C2)c1,110.8*,-13.6,-41.3,95.2*,27.2,30.5,105.2*
C[C@@H]1CN([C@H](C)CO)C(=O)c2cc(NC(=O)C3CCCCC3)ccc2O[C@@H](C)CCCCO[C@@H]1CN(C)Cc1ccc(C(F)(F)F)cc1,?,3.8,-35.5,93.1,113.3*,-5.2,-19.7
CN1C(=O)c2cc(NC(=O)c3ccc(F)cc3)ccc2OC[C@H]2O[C@@H](CC(=O)NCC3CCCCC3)CC[C@H]21,100.9*,1.3,-2.6,112.8*,60.9,38.7*,60.6*
O=C(CN1CCOCC1)N1CCCCN2[C@H](CO)[C@H](c3ccc(C#Cc4ccccc4F)cc3)[C@@H]2C1,105.9*,-23.6,6.4,101.0*,58.3,45.3*,76.4*
O=C([C@H]1[C@H](CO)[C@H]2Cn3c(cccc3=O)[C@@H]1N2Cc1cccc(Cl)c1)N1CCCCC1,29.1,5.3,4.6,nt,nt,nt,nt
Cc1noc(C)c1S(=O)(=O)Nc1ccc2c(c1)C(=O)N([C@H](C)CO)C[C@H](C)[C@@H](CN(C)S(=O)(=O)c1c(C)noc1C)OCCCC[C@H](C)O2,-15.3,-1.5,-5.3,nt,nt,nt,nt
COc1ccc(S(=O)(=O)Nc2ccc3c(c2)C(=O)N([C@H](C)CO)C[C@H](C)[C@@H](CN(C)S(=O)(=O)c2ccc(OC)cc2)OCCCC[C@H](C)O3)cc1,?,3.2,-63.4,110.7*,50.7,5.9,13.4
C[C@@H]1CCCCO[C@H](CN(C)C(=O)Nc2ccc(C(F)(F)F)cc2)[C@H](C)CN([C@@H](C)CO)C(=O)c2cc(NC(=O)C3CCCCC3)ccc2O1,94.1,4.4,-83.2*,nt,nt,nt,nt
C[C@H](CO)N1C[C@H](C)[C@H](CN(C)Cc2ccc(Cl)c(Cl)c2)Oc2c(NC(=O)c3nc4ccccc4s3)cccc2C1=O,69.7,-2.7,-48.2,nt,nt,nt,nt
C[C@H]1CN([C@@H](C)CO)S(=O)(=O)c2ccc(-c3ccncc3)cc2O[C@@H]1CN(C)S(=O)(=O)c1ccccc1F,nt,4.5,-54.8,nt,nt,nt,nt
C[C@H]1CN([C@@H](C)CO)S(=O)(=O)c2ccc(-c3ccccc3)cc2O[C@@H]1CN(C)C(=O)Nc1ccccc1F,-40.5,nt,-79.1,nt,nt,nt,nt
Cc1ccc(S(=O)(=O)N(C)C[C@H]2Oc3cc(C#CC4CCCC4)ccc3S(=O)(=O)N([C@H](C)CO)C[C@@H]2C)cc1,127.0*,14.8,-55.0,100.3*,108.2*,11.2,51.1*
